Source: PubChem BioAssay (EPA / NIEHS)
Values joined by “and” are separate entries in the source; they are usually repeats but may differ in a detail not shown here. Identical values can stand only once. More than one record can exist for a structure, and the calls need not agree. Active and inactive are the calls of the source. How the source made its calls: active means hit-call score of the fitted dose curve at least 0.9, where 1 is the maximum; inactive means score below 0.9.

Legend:
[1] = read-out: Interleukin-8 (IL8), CXCL8 (gene 3576); assay: BSK_BE3C_IL8: BioMAP Diversity Plus: BE3C Assay for Interleukin-8 (IL8) Biomarker Activity (AID 2284280); conditions: primary human bronchial epithelial cells
In short: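 IL-8 signal gain, normalised to DMSO vehicle, was scored after a 24 h chemical exposure of primary human bronchial epithelial cells, with detection by ELISA.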

[2] = read-out: Epidermal growth factor receptor (EGFR), EGFR (gene 1956); assay: BSK_BE3C_EGFR: BioMAP Diversity Plus: BE3C Assay for Epidermal growth factor receptor (EGFR) Biomarker Activity (AID 2284281); conditions: primary human bronchial epithelial cells
In short: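 Compound is added to human bronchial epithelial cells, cells incubate 24 h, then EGFR is detected by ELISA. Values reflect positive-direction fitting relative to DMSO.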

KRT18 (gene 3875) = assay: BSK_BE3C_Keratin818: BioMAP Diversity Plus: BE3C Assay for Keratin 818 Biomarker Activity (AID 2284282); conditions: primary human bronchial epithelial cells
In short: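 Chemicals are added to human lung bronchial epithelial primary cells (BE3C system) and incubated 24 h. Keratin 8/18 is then measured by ELISA, with parallel SRB total-protein staining gauging overt cytotoxicity.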

[3] = read-out: Matrix Metallopeptidase 9 (MMP9), MMP9 (gene 4318); assay: BSK_BE3C_MMP9: BioMAP Diversity Plus: BE3C Assay for Matrix Metallopeptidase 9 (MMP9) Biomarker Activity (AID 2284283); conditions: primary human bronchial epithelial cells
In short: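 Endpoint is the ELISA MMP-9 signal in human primary bronchial epithelial cultures taken 24 h after chemical dosing. DMSO serves as negative control and baseline, with gain-of-signal fitting.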

[4] = read-out: Plasminogen activator inhibitor-1 (PAI1), SERPINE1 (gene 5054); assay: BSK_CASM3C_PAI1: BioMAP Diversity Plus: CASM3C Assay for Plasminogen activator inhibitor-1 (PAI1) Biomarker Activity (AID 2284284); conditions: primary human coronary artery smooth muscle cells;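 further: PAI-1 protein level measured by ELISA 24 h after dosing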
[5] = read-out: Monocyte Chemoattractant Protein-1 (MCP1), CCL2 (gene 6347); assay: BSK_hDFCGF_MCP1: BioMAP Diversity Plus: hDFCGF Assay for Monocyte Chemoattractant Protein-1 (MCP1) Biomarker Activity (AID 2284285); conditions: primary human foreskin fibroblasts
In short: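 Human foreskin fibroblasts (hDFCGF system) were exposed to compound and secreted MCP-1 was measured by ELISA after 24 hours. Activity was fitted relative to DMSO. Cytotoxicity was checked by SRB total-protein staining in parallel cultures.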

[6] = read-out: Vascular cell adhesion molecule 1 (VCAM1), VCAM1 (gene 7412); assay: BSK_IMphg_VCAM1: BioMAP Diversity Plus: IMphg Assay for Vascular cell adhesion molecule 1 (VCAM1) Biomarker Activity (AID 2284286); conditions: primary human endothelial cells with macrophages
In short: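 Human venular endothelial cells co-cultured with macrophages; VCAM-1 quantified by ELISA 24 h after dosing, fitted in the positive direction against DMSO. Cytotoxicity was checked in parallel cultures by SRB total-protein staining (0.1% SRB after 10% TCA fixation, 560 nm).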

CD40, CD40 (gene 958) = assay: BSK_IMphg_CD40: BioMAP Diversity Plus: IMphg Assay for CD40 Biomarker Activity (AID 2284288); conditions: primary human endothelial cells with macrophages
In short: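 Venular endothelial cells co-cultured with macrophages (human primary), CD40 measured by ELISA 24 h after dosing. Positive-direction fit vs DMSO baseline; cytotoxicity tracked by SRB total-protein staining in parallel cultures.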

[7] = read-out: TIMP metallopeptidase inhibitor 2 (TIMP2), TIMP2 (gene 7077); assay: BSK_hDFCGF_TIMP2: BioMAP Diversity Plus: hDFCGF Assay for TIMP metallopeptidase inhibitor 2 (TIMP2) Biomarker Activity (AID 2284289); conditions: primary human foreskin fibroblasts
In short: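 Primary human foreskin fibroblasts in the hDFCGF system, dosed for 24 h; TIMP-2 level measured by ELISA, fitted in the positive direction against DMSO; cytotoxicity checked in parallel by sulforhodamine B total protein staining.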

[8] = read-out: Intercellular Adhesion Molecule 1 (ICAM1), ICAM1 (gene 3383); assay: BSK_hDFCGF_ICAM1: BioMAP Diversity Plus: hDFCGF Assay for Intercellular Adhesion Molecule 1 (ICAM1) Biomarker Activity (AID 2284287); conditions: primary human foreskin fibroblasts
In short: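 Primary human foreskin fibroblasts (hDFCGF system) dosed with chemical; ICAM-1 quantified by ELISA at 24 h relative to DMSO. Parallel SRB total-protein staining to assess overt cytotoxicity.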

Measured: AC50

C=CC(=O)OCC(F)(F)C(F)(F)C(F)(F)C(F)(F)COC(=O)C=C
inactive: KRT18 (gene 3875)
active: [1] 7.98 µM and 7.77 µM | [2] 7.87 µM and 14.5 µM | KRT18 (gene 3875) 10.7 µM | [3] 7.28 µM and 11.8 µM | [4] 53.7 µM and 53.4 µM | [5] 7.35 µM and 7.89 µM | [6] 30.4 µM and 23.4 µM | CD40, CD40 (gene 958) 18.8 µM and 25 µM | [7] 12.4 µM and 12.7 µM

O=C(O)C(F)(OC(F)(F)C(F)(OC(F)(F)C(F)(F)C(F)(F)F)C(F)(F)F)C(F)(F)F (centres undefined)
inactive: [1] | [2] | KRT18 (gene 3875) | [4] | [5] | [6] | [8] | CD40, CD40 (gene 958)
active: [1] 0.025 µM

FC(F)(F)C(F)(F)C(F)(F)N(C(F)(F)C(F)(F)C(F)(F)F)C(F)(F)C(F)(F)C(F)(F)F
not listed: [7]
inactive: all other assays above

O=P(O)(O)OCCC(F)(F)C(F)(F)C(F)(F)C(F)(F)C(F)(F)C(F)(F)F
not listed: [7] | [8]
inactive: all other assays above

CCCCCCOC(=O)c1ccccc1O
inactive: [1] | [2] | KRT18 (gene 3875) | [4]
active: [5] 18.2 µM and 22.9 µM

O=S(=O)(OCCOC(F)(F)F)C(F)(F)F
not listed: [8]
inactive: all other assays above

OCC(F)(F)C(F)(F)C(F)(F)C(F)(F)C(F)(F)C(F)(F)F
inactive: [1] | [2] | KRT18 (gene 3875) | [4] | [5] | [6] | CD40, CD40 (gene 958)
active: [2] 48.7 µM | [5] 23 µM

N=C(N)C(F)(F)C(F)(F)C(F)(F)C(F)(F)C(F)(F)C(F)(F)C(F)(F)F
inactive: [1] | [2] | KRT18 (gene 3875) | [3] | [4] | [5] | [6] | [8] | CD40, CD40 (gene 958)
active: [1] 30 µM | [5] 43.8 µM | [6] 41.4 µM | [8] 30 µM

FC(F)(I)C(F)(F)C(F)(F)C(F)(F)I
inactive: [1] | [4] | [6] | CD40, CD40 (gene 958)
active: [1] 47.4 µM and 46 µM | [2] 45.3 µM and 47.3 µM and 46.8 µM | KRT18 (gene 3875) 47 µM and 47.5 µM and 43.1 µM | [4] 45.7 µM and 49.4 µM | [5] 52.1 µM and 46.6 µM and 47 µM | [6] 54 µM | [8] 49.8 µM and 46 µM and 53.4 µM

O=C(O)C=C(C(F)(F)F)C(F)(F)F
active: [5] 2.31 µM | [6] 30 µM
inactive: [1] | [2] | KRT18 (gene 3875) | [4] | [5] | [6] | [8] | CD40, CD40 (gene 958)

OCCCC(F)(F)C(F)(F)C(F)(F)F
not listed: [7] | [8]
inactive: all other assays above

O=C(O)C(F)(F)C(F)(F)C(F)(F)F
inactive: [1] | [2] | KRT18 (gene 3875) | [3] | [4] | [5] | [6] | CD40, CD40 (gene 958)
active: CD40, CD40 (gene 958) 319 nM

O=C(O)C(F)(F)C(F)(F)F
inactive: [1] | [2] | KRT18 (gene 3875) | [3] | [4] | [5] | [6] | CD40, CD40 (gene 958)
active: [1] 26.1 µM

OCCCC(F)(F)C(F)(F)C(F)(F)C(F)(F)C(F)(F)C(F)(F)C(F)(F)F
inactive: [6]
active: [1] 37.1 µM and 43 µM | [2] 20.4 µM and 47.3 µM | KRT18 (gene 3875) 50.6 µM and 48.5 µM | [4] 45.3 µM and 48.2 µM | [5] 16.1 µM and 17.6 µM | [6] 54.6 µM | CD40, CD40 (gene 958) 42.5 µM and 53 µM | [7] 14.4 µM and 16.8 µM

O=C(O)C(F)(F)C(F)(F)C(F)(F)C(F)(F)C(F)(F)C(F)(F)C(F)(F)C(F)(F)C(F)(F)C(F)(F)C(F)(F)C(F)(F)C(F)(F)F
active: [3] 675 nM
inactive: [1] | [2] | KRT18 (gene 3875) | [3] | [4] | [5] | [6] | CD40, CD40 (gene 958)

FC(F)(F)C(F)(F)C(F)(F)C(F)(F)C(F)(F)C(F)(F)C(F)(F)C(F)(F)CCS
active: [5] 1.2 µM
inactive: [1] | [2] | KRT18 (gene 3875) | [3] | [4] | [5] | [6] | CD40, CD40 (gene 958)

O=C(O)C(F)(F)C(F)(F)C(F)(F)C(F)(F)C(F)(F)C(F)(F)C(F)(F)C(F)(F)C(F)(F)C(F)F
inactive: [1] | [2] | [4] | [6] | CD40, CD40 (gene 958)
active: [2] 7.89 µM | KRT18 (gene 3875) 19.6 µM and 10.5 µM | [5] 23.4 µM and 42 µM | [6] 52.7 µM

FC(F)(F)C(F)(F)C(F)(F)C(F)(F)C(F)(F)CCI
not listed: [7] | [8]
inactive: all other assays above

O=C(O)C(F)(F)C(F)(F)C(F)(F)C(F)(F)F
not listed: [8]
inactive: all other assays above

COC(=O)CCC(F)(F)C(F)(F)C(F)(F)C(F)(F)F
not listed: [7] | [8]
inactive: all other assays above

Cc1ccc(S(=O)(=O)OCC(F)(F)C(F)(F)C(F)(F)C(F)(F)C(F)(F)C(F)F)cc1
active: [5] 6.75 µM and 3.49 µM
not listed: [7] | [8]
inactive: all other assays above

O=C(Cl)C(F)(F)C(F)(F)C(F)(F)C(F)(F)C(F)(F)C(F)(F)C(F)(F)C(F)(F)F
inactive: [4] | [5] | [8] | CD40, CD40 (gene 958)
active: [1] 30 µM and 43.4 µM and 38.6 µM | [2] 39 µM and 43.6 µM and 45.5 µM | KRT18 (gene 3875) 47.8 µM and 43.9 µM and 46.8 µM | [5] 49.5 µM and 46.4 µM | [6] 35.9 µM and 46.8 µM and 46.3 µM | [8] 16.5 µM and 19.9 µM | CD40, CD40 (gene 958) 36600 nM

O=S(=O)(OCC(F)F)C(F)(F)F
not listed: [3] | [7]
inactive: all other assays above

FC(F)(F)C(F)(F)C(F)(F)C(F)(F)C(F)(F)C(F)(F)C(F)(F)Br
not listed: [7] | [8]
inactive: all other assays above

FC(F)(F)C(F)(F)CNCC(F)(F)C(F)(F)F
not listed: [8]
inactive: all other assays above
